Test results from PubChem BioAssay (NCI).
The panel holds about 79,000 compounds, 15% with a hit somewhere; the sample as a whole holds those more often. Unmarked numbers belong to inactive results. Activity calls are given as the source filed them. Rule as the data show it: active = growth inhibition above about 70%; inactive = the rest.

How the values were obtained:
[1] = NCI Yeast Anticancer Drug Screen. Data for the rad50 strain (AID 155);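 also: 0% = growth of vehicle-only cultures of the same strain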; settings: S. cerevisiae rad50 strain growth inhibition, active compounds read high
Summary of the method: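 Compounds were tested on a yeast strain with an engineered DNA damage repair alteration; the reported value is growth inhibition normalised to vehicle treatment.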

[2] = NCI Yeast Anticancer Drug Screen. Data for the mec2-1 strain (AID 157); settings: S. cerevisiae mec2-1 strain, active compounds read high
Summary of the method: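 Yeast mec2-1 mutant treated with compound. Readout: growth inhibition vs vehicle controls.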

[3] = NCI Yeast Anticancer Drug Screen. Data for the sgs1 mgt1 strain (AID 161);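 also: 0% = growth of cultures given vehicle only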; settings: S. cerevisiae sgs1 mgt1 strain, active compounds read high
Summary of the method: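 Read-out: growth inhibition vs vehicle controls. Cells: mutant yeast strain deficient in DNA damage repair.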

[4] = NCI Yeast Anticancer Drug Screen. Data for the cln2 rad14 strain (AID 165);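 also: 0% = growth equal to vehicle treated cultures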; settings: S. cerevisiae cln2 rad14 strain, active compounds read high
Summary of the method: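 cln2 rad14 yeast strain; compound exposure; growth inhibition read vs vehicle controls.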

[5] = NCI Yeast Anticancer Drug Screen. Data for the bub3 strain (AID 167); settings: S. cerevisiae bub3 mutant strain, active compounds read high
Summary of the method: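 Growth of a checkpoint-deficient yeast mutant is measured after compound exposure. Values represent inhibition relative to vehicle.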

[6] = NCI Yeast Anticancer Drug Screen. Data for the mlh1 rad18 strain (AID 175); settings: S. cerevisiae mlh1 rad18 strain growth inhibition, active compounds read high
Summary of the method: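 Yeast w/ defined DNA-repair lesions; compound exposure; growth vs vehicle controls → % inhibition.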

[7] = at 5.0 µM (retest, dose inferred, filed as 0.5)
[8] = at 50.0 µM (retest, dose inferred, filed as 5.0)

Row | SMILES | growth inhibition [1, 7] | growth inhibition [1, 8] | growth inhibition ([1]; at 50.0 µM) | growth inhibition [2, 7] [%] | growth inhibition [2, 8] | growth inhibition ([2]; at 50.0 µM) | growth inhibition [3, 7] | growth inhibition [3, 8] | growth inhibition ([3]; at 50.0 µM) | growth inhibition [4, 7] | growth inhibition [4, 8] | growth inhibition ([4]; at 50.0 µM) | growth inhibition [5, 7] | growth inhibition [5, 8] | growth inhibition ([5]; at 50.0 µM) | growth inhibition [6, 7] | growth inhibition [6, 8] | growth inhibition ([6]; at 50.0 µM)
1 | C[CH2][Sn]([Cl])([CH2]C)[CH2]C | 7% | 87% (active) | 98.3% (active) | 0 | 84% (active) | 98.1% (active) | 0% | 91% (active) | 97.3% (active) | -6% | 60% | 80.8% (active) | -18% | 83% (active) | 98.2% (active) | 2% | 92% (active) | 98.2% (active)
2 | C/C=C(\C)C(=O)OC1CC(C)(C)CC2C3=CCC4C5(C)CCC(=O)C(C)(C)C5CCC4(C)C3(C)CCC12C(=O)O (configuration not stated) (tested in a mixture with another compound) | 1% | 78% (active) | 86% (active) | -9 | 70% (active) | 84.7% (active) | 5% | 77% (active) | 89.2% (active) | 38% | 88% (active) | 87.9% (active) | 1% | 82% (active) | 86% (active) | 26% | 82% (active) | 84.3% (active)
3 | CC(=O)[O-].CC(=O)[O-].O=C(N/N=C/c1cc(Cl)cc(Cl)c1[OH2+])c1ccncc1.[Co+2] | 6% | 23% | 51.6% | 17 | 41% | 61.9% | 7% | 33% | 58.2% | 5% | 13% | 26.4% | 2% | 9% | 48% | 4% | 39% | 73.5% (active)
4 | N#C[S-].[La+3].c1ccc(-c2ccccn2)nc1.c1ccc(-c2ccccn2)nc1.c1ccc(-c2ccccn2)nc1 | 61% | 98% (active) | 91.5% (active) | 41 | 99% (active) | 93.8% (active) | 46% | 99% (active) | 93% (active) | 33% | 90% (active) | 91.9% (active) | 60% | 99% (active) | 92% (active) | 56% | 99% (active) | 91.3% (active)
5 | Cc1cc(C)c(C[N+](C)(C)C)c(C)c1C | 82% (active) | 98% (active) | 98.5% (active) | 57 | 99% (active) | 99.7% (active) | 86% (active) | 98% (active) | 99.7% (active) | 75% (active) | 98% (active) | 98.7% (active) | 78% (active) | 98% (active) | 99.4% (active) | 88% (active) | 96% (active) | 98.9% (active)
6 | O=C(N/N=C(/CCN1CCCC1)CC(c1ccccc1)c1c(O)c2ccccc2oc1=O)c1ccncc1 (configuration not stated) | 15% | 15% | 83.3% (active) | -4 | -4% | 80% (active) | -1% | -1% | 85.1% (active) | -1% | -1% | 82.3% (active) | 0% | 0% | 81.3% (active) | 14% | 14% | 81.2% (active)
7 | C[C@]12CCCC[C@@H]1CC[C@@H]1[C@@H]2C(=O)C[C@@]2(C)[C@H]1CC[C@]2(C)O | 6% | 97% (active) | 60.4% | 0 | 99% (active) | 99% (active) | 0% | 99% (active) | 50.3% | 0% | 97% (active) | 20.6% | -4% | 80% (active) | 53% | 30% | 99% (active) | 98% (active)
8 | O=[N+]([O-])c1ccc2c3c(cccc13)CC2 | 15% | 86% (active) | 6.7% | 3 | 32% | 9.15% | 11% | 84% (active) | 0.9% | -1% | 48% | -4.15% | 6% | 54% | 19.9% | 25% | 90% (active) | 18.4%
9 | CCCCCN1C(=O)C2C(C1=O)C1(Cl)C(Cl)=C(Cl)C2(Cl)C1(Cl)Cl (configuration not stated) | 37% | 95% (active) | 97% (active) | 35 | 97% (active) | 96.4% (active) | 16% | 95% (active) | 96.4% (active) | 16% | 95% (active) | 95.2% (active) | 12% | 96% (active) | 97.5% (active) | 33% | 96% (active) | 95.6% (active)
